HIV TAR-Tat = HIV-1 TAR-Tat binding disruption; HIV-1 TAR RNA, Tat peptide displacement FRET; stronger effect = higher value; z-score (concentration not given with the values); 100,000 compounds, 0.6% hits; AID 1259389; active means z-score of 3 or more in at least 2 runs
CDC25B-CDK2 inh = human CDC25B-CDK2/CyclinA binding inhibition; 94,000 compounds, 0.72% hits; AID 1259370; z-score (no concentration beside the values); P30305+P24941; HTRF CDC25B-CDK2/CyclinA binding, anti-His/anti-Flag; stronger effect = higher value; in the data active means z-score above about 3.2
* marks the source's active call; other numbers are inactive results; x = not tested or not shown. Shown are actives, neighbours in structure and some others; about 0.93% of the full set was active somewhere.

SMILES | HIV TAR-Tat | CDC25B-CDK2 inh
COC(=O)c1[nH]c2sc3c(c2c1NC(C)=O)CCCC3 | -0.25 | 4.7
O=C1CC(c2nc3ccccc3n2Cc2ccc(F)cc2)CN1Cc1ccccc1 (configuration not stated) | -0.72 | -1.9
Cc1oc(C(C)(C)C)cc1C(=O)/C(C#N)=C/Nc1ccccc1 | x | 0.26
CN1CCN(c2cc(N3CCCCC3)c3c4c(onc24)-c2ccccc2C3=O)CC1 | -6 | 5.6*
CCc1ccccc1N1CSC2=C(C#N)C(c3ccccc3)CC(=O)N2C1 (configuration not stated) | -1.2 | 6.9*
Cc1sc2ncn(CC(=O)N3CCC(C)CC3)c(=O)c2c1S(=O)(=O)N1CCOCC1 | x | -0.3
COc1ccc2nc(NC(=O)Nc3cc(Cl)c(OC)cc3OC)sc2c1 | 5.3* | 1.3
O=C(CCc1nnc2ccc(N3CCOCC3)nn12)N1CCOCC1 | -0.59 | x
Oc1ccccc1Nc1nc(NCc2ccco2)c2ccccc2n1 | 8.7 | -1.2
Cn1cc(NC(=O)NC2CCCCC2)c2ccccc2c1=O | 0.91 | 19*
CCOC(=O)c1c(C)[nH]c(C)c1S(=O)(=O)Nc1cc(OC)cc(OC)c1 | 0.88 | x
CCOC(=O)C1CCCN(c2cc(NCCCC(=O)O)c3c4c(onc24)-c2ccccc2C3=O)C1 (configuration not stated) | 21* | 11*
CC(C)Nc1cc(N2CCN(CCO)CC2)c2noc3c2c1C(=O)c1ccccc1-3 | 9.5* | 0.08
Cc1cc2c(cc3n2CC(C)(C(=O)NC2CCCCC2)N(C(C)C)C3=O)o1 (configuration not stated) | 7.2* | x
Cc1cc(C(=O)NC2(O)C(=O)c3ccccc3C2=O)n(C)n1 | x | 0.01
Cc1nc(-c2ccc(C)c(S(=O)(=O)NC3CCCCC3)c2)cs1 | 0.89 | x
CC1CC(C)CN(c2cc(NCCCC(=O)O)c3c4c(onc24)-c2ccccc2C3=O)C1 (configuration not stated) | -1.8 | 3*
O=C(NC1CCCC1)C1c2sc3ccccc3c2CC(=O)N1c1ccccc1Cl (configuration not stated) | 0.47 | -11
O=C(c1cc(O)c(O)c(O)c1)c1ccc(O)c(O)c1O | 33* | x
Cc1nnc(SCC(=O)Nc2ncc3c(n2)CC(c2ccco2)CC3=O)s1 (configuration not stated) | -1.4 | 4.2
Cc1cc(C)c(S(=O)(=O)Nc2cc(Br)c(O)c3ccccc23)c(C)c1 | x | 19*
N[C@@H](Cc1ccc(O)c(O)c1)C(=O)O | 24* | 0.41
CC(C)c1nnc2sc(COc3ccc(Cl)cc3)nn12 | -0.48 | -0.25
Cc1ccc2cc(-c3noc(-c4ccco4)n3)c(=O)[nH]c2c1 | 0.78 | 2
CN1C(=O)CSc2ccc(NC(=O)NCc3ccc(F)cc3)cc21 | -0.54 | 1.9
SMILES | HIV TAR-Tat | CDC25B-CDK2 inh
O=C(c1cccc(F)c1)N1CCN(c2cc(=O)n3nc(-c4ccccc4)sc3n2)CC1 | -1.3 | x
O=C(CCCc1nnc2c(=O)n(-c3ccc(Cl)cc3)ccn12)NCc1cccs1 | 1.3 | x
O=C(Nc1ccc(Br)cc1)c1cccc(-n2cnnc2)n1 | 0.73 | x
CCOC(=O)C1CCCN(c2cc(NCCO)c3c4c(onc24)-c2ccccc2C3=O)C1 (configuration not stated) | 8.8* | 0.97
O=c1c(Cc2ccccc2)c(N2CCCCC2)nc2n1CCCS2 | -0.55 | -0.66
COc1ccccc1-n1cnc2cc(Nc3nnc(C)c4ccccc34)ccc21 | 2.1 | -3.1
Cc1ccc(C)n1-c1ccc(SCC(=O)O)cc1 | 27* | 0.36
COC(=O)c1sc2ccccc2c1Cl | 1.9 | 1.3
O=C1c2ccccc2C(=O)c2c(O)c(O)cc(O)c21 | 3.5 | x
CCn1c(SCC(=O)Nc2nnc(C)s2)nnc1-c1cc2ccccc2o1 | 5.1* | x
O=C(NCCNc1ccc(C(F)(F)F)cc1[N+](=O)[O-])c1cccnc1Oc1ccccc1 | x | -0.66
O=C(Cn1cnc(S(=O)(=O)N2CCOCC2)c1)N1CCN(c2ccccc2)CC1 | -1.4 | x
O=C(NCc1ccc2c(c1)OCO2)c1[nH]nc2c1COc1ccccc1-2 | 0.1 | x
Cc1cc(Cl)ccc1OCc1cc(=O)n2nc(-c3ccco3)sc2n1 | 13* | 1.4
Cc1ccc(C)n1-c1ccc(Cl)c(C(=O)NN)c1 | x | 19*
CC1CC(C)CN(c2cc(NCCO)c3c4c(onc24)-c2ccccc2C3=O)C1 (configuration not stated) | 1.2 | -3.2
CCN1C(=O)c2cccc3c(NC(=O)c4ccc(Cl)s4)ccc1c23 | x | 16*
CCC1Cn2c(C(=O)N3CCOCC3)cc3c(Cl)ccc(c32)O1 (configuration not stated) | 0.28 | x
Nc1ccc(F)c(-c2nnc(-c3ccccc3)o2)c1 | 33* | x
Cc1ccc(Cc2nnc(-c3cc(N)ccc3F)o2)cc1 | 34* | x
CCOc1ccc(C2CC(=O)n3c(nc4ccccc43)S2)cc1OC (configuration not stated) | x | -0.73
Oc1ccc([C@H]2Oc3cc(O)cc(O)c3C[C@H]2O)cc1 | -0.59 | x
CC(C)Cc1nc(SCC(=O)NC2CCCCC2)c2c(=O)n(C)c(=O)n(C)c2n1 | 0.12 | x
CCCSC1=C(C#N)C(c2ccc(O)c(OCC)c2)CC(=O)N1 (configuration not stated) | -0.28 | -1.1
CCSc1ncc2c(=O)n(CC(=O)N3CCc4ccccc43)cnc2n1 | 9.7* | x
SMILES | HIV TAR-Tat | CDC25B-CDK2 inh
Cc1cc(=O)[nH]c(-c2cccs2)n1 | x | 0.45
Cn1cccc1Cc1nnc(SCC(N)=O)n1-c1ccc(Cl)cc1 | -0.57 | 0.16
CC(=O)Oc1ccc(OC(C)=O)c2c1C(=O)c1ccccc1C2=O | x | 17*
O=C(NCCSc1ccc(Cl)cc1)Nc1ccccc1 | 1.2 | x
O=C1c2oc3ccc(F)cc3c(=O)c2C(c2cccc(F)c2)N1CCCN1CCOCC1 (configuration not stated) | -0.04 | x
CCc1c(C)nc2nc(-c3ccco3)[nH]n2c1=O | -0.83 | -0.34
CCC1CCCCN1CCCNC(=O)C1CCCN(S(=O)(=O)N2CCCCC2)C1 (configuration not stated) | 4.5* | x
Cc1[nH]ccc2c1[nH]c1cc(=O)ccc12 | 22* | x
O=C(O)Cn1ncn2c(c(-n3cccc3)c3c4c(sc32)CCCC4)c1=O | 2.4 | 6.1
Cc1nc(N2CCC(C(=O)O)CC2)c2c(C)c(C)sc2n1 | 4.8* | x
CC(C)C(=O)NCC(c1ccco1)S(=O)(=O)c1ccc(F)cc1 (configuration not stated) | 2 | x
NNC(=O)c1csc(-c2ccccc2)n1 | x | -1.1
Cc1ccc(C(CNC(=O)c2cc(=O)c3ccc(Br)cc3o2)N2CCC(C)CC2)o1 (configuration not stated) | 1 | -1.3
CCOC(=O)c1nn(-c2ccc(Cl)cc2)c(=O)c2c(N)scc12 | -3 | 18*
CC(=C/C(=O)O)/C(=C\c1cccnc1)C(=O)O | x | -1.3
Cc1ccc(/C=C/c2nn3c(-c4ccco4)nnc3s2)cc1 | -1.3 | -1.8
CC(=O)Oc1ccc2ccccc2c1-c1c(OC(C)=O)ccc2ccccc12 | -0.52 | -2
CCC1CCCCN1CCCNC(=O)C1CCCN(S(=O)(=O)N2CC(C)CC(C)C2)C1 (configuration not stated) | 1.3 | x
CC(C)CNc1cc(N2CCCC2)c2noc3c2c1C(=O)c1ccccc1-3 | 0.45 | -1.2
Cc1c(C(=O)CC#N)sc2ccc(Cl)cc12 | x | -0.26
COCCN1CCn2c(nc3cc(Nc4nnc(C)c5ccccc45)ccc32)C1 | 1.6 | 14*
COc1ccc(CNc2nn3cnnc3c3ccccc23)cc1 | -0.3 | -2
